RXFP1 antag = antagonists of human relaxin receptor RXFP1. AID 1259400. Q9HBX9. 350,000 compounds, 0.59% hits. HEK293-RXFP1, relaxin-stimulated cAMP HTRF, 30 min; active compounds read low. activity change, negative = inhibition, % at 57.5 µM;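 active = activity change of -60% or lower, but not beyond a set lower limit; inconclusive = change between -60% and -40%, or beyond the set limit; inactive = change above -40%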; also: % is scaled to controls: 0 for no effect and ±100 for the full control effect
Target sequence (Q9HBX9 whole entry, looked up): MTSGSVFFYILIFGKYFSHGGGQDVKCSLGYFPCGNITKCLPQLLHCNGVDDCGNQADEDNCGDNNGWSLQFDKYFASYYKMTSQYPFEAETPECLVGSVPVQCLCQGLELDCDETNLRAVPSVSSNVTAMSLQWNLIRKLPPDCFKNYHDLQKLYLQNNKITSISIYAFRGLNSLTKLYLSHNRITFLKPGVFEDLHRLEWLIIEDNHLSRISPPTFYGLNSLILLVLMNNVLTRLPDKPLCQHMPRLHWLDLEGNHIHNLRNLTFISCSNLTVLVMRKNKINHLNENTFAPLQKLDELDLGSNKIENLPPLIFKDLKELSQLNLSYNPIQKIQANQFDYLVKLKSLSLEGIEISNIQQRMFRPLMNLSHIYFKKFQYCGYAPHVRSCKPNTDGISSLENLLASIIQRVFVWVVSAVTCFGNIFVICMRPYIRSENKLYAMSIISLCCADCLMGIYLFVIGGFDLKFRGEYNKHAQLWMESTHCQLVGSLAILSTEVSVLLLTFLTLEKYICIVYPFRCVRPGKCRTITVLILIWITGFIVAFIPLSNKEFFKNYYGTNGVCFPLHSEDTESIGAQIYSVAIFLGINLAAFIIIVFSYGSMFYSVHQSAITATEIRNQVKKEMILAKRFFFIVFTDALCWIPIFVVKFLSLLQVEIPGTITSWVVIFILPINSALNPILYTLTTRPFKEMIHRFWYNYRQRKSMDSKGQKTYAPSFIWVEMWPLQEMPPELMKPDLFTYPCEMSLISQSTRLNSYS
RXFP1 ag = agonists of human relaxin receptor RXFP1 | Q9HBX9 | HEK293T-RXFP1 cAMP TR-FRET, 30 min; response scale: percent of porcine relaxin response, buffer zero | Potency, µM (top dose mostly 57.5 µM), for inactives: top-dose activation, actives largely listed as activators | 370,000 compounds, 0.3% hits | AID 2676; active = well fitted activation curve with a large enough effect; inconclusive = small, poorly fitted or top-dose-only effect; also: potency is read from the fitted curve at half-maximal effect; % is scaled to controls: 0 for no effect and ±100 for the full control effect; nearly all actives have a fitted effect of over 60% in size
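cAMP rise read by TR-FRET after 30 min, 37C compound exposure (up to 58 uM) in RXFP1-transfected HEK293 cells with Ro 20174 present. EC50 from Hill-equation fits, with 29 nM porcine relaxin as 100% and buffer as basal.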
gsp antag = antagonizes gsp, the McCune-Albright syndrome mutation | gsp-mutant cells, cAMP HTRF, 30 min | Potency, µM (doses to about 76.9 µM), inactives show at the highest dose activity change, negative = inhibition, usual class: inhibitors | 340,000 compounds, 0.4% hits | AID 624288; calls by dose curve; cell line not stated here;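 also: intracellular cAMP measured with PDE inhibitor Ro 20-1724 present during compound exposure; potency is read from the fitted curve at half-maximal effect; % is scaled to controls: 0 for no effect and ±100 for the full control effect; nearly all actives have a fitted effect of over 65% in size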
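Cells, 2000/well, grown 16–24 h in DMEM 10% FBS with 0.5 mg/ml G418, then compounds plus […] (300 uM addition stock), 30 min at 37C. cAMP read by HTRF (cAMP-d2 and anti-cAMP antibody-K in lysis buffer) after 30 min RT.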
gsp agonist = gsp mutant agonism; AID 624287; gsp mutant cells, cAMP HTRF, 30 min; 340,000 compounds, 0.13% hits; Potency, µM (titrated, usually from 76.9 µM), for the others: at the top dose activation (cAMP increase), hits mostly activators; active = well fitted activation curve with a large enough effect; inconclusive = small, poorly fitted or top-dose-only effect, or another doubt; inactive = no such curve, though single readings can be large or run the other way; cell line not stated here;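 also: phosphodiesterase inhibitor Ro 20-1724 added with compounds to block cAMP breakdown; potency is read from the fitted curve at half-maximal effect; nearly all actives have a fitted effect of over 60% in size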
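Cells in DMEM/10% FBS with G418 were pretreated with compounds in DMSO plus […] (300 uM stock) for 30 min at 37C. cAMP was measured by HTRF (cAMP-d2 plus anti-cAMP antibody-K) after 30 min at room temperature.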
An asterisk follows results filed as active; u = inconclusive; x = no result shown; [ ] = another dose, or the depositor's remark. Rows were chosen to be rich in hits. Some 0.9% of all compounds tested hit in one or more screens of this group.

SMILES	RXFP1 antag	RXFP1 ag	gsp antag	gsp agonist
CCCCCCn1c2c(c(=N)c3c1CCC3)CCC2	8	3%	35µM*	16%
CNC(=O)c1ccccc1Sc1ccc2c(/C=C/c3ccccn3)n[nH]c2c1	28	x	x	x
C=C1c2cccc(O)c2C(O)=C2C(=O)[C@]3(O)C(O)=C(C(N)=O)C(=O)[C@@H](N(C)C)[C@@H]3[C@@H](O)[C@H]12	-70*	-1%	2%	x
CN1c2ccsc2C(O)=C(C(=S)Nc2ccc(F)c(Cl)c2)S1(=O)=O	3	1%	35µM*	-23%
O=C(COc1ccc([N+](=O)[O-])cc1)N(Cc1ccccc1)Cc1ccccc1	x	1%	-19%	-46%
O=c1oc2cc(O)ccc2c2ccccc12	31	14µM*	13%	8.9µM*
CC(=O)c1ccc(NC(=O)CN2CCN(S(=O)(=O)c3ccc4c(c3)OCCO4)CC2)cc1	8	x	x	-33%
CCCCCCCCCn1c2c(c(=N)c3c1CCC3)CCC2	-70*	1%	5%	-6%[15.4 µM]
O=c1[nH]c2ccccc2n1CCCN1CCN(C(c2ccccc2)c2ccccc2)CC1	-75*	4%	x	x
CCCCOc1c(C(=O)Nc2ccccc2)nnn1-c1ccccc1	-87*	1%	x	-31%[15.4 µM]
CC(c1ccccc1)N1C(=O)c2ccc(C(=O)Nc3ccc(Br)cc3C(=O)O)cc2C1=O (stereo unspecified)	-5	-3%	35µM*	9%
COC(=O)c1c(NC(=S)Nc2ccc(CC(=O)O)cc2)sc(C)c1C	-63*	18%	0%	u
O=C1CCSC2(C(=O)N(Cc3ccc(F)cc3)c3ccccc32)N1c1ccc(F)c(F)c1 (stereo unspecified)	-72*	-2%	x	x
O=C(OCC(=O)c1ccc[nH]1)c1ccc(Cl)c(Cl)c1	-87*	x	9%	12%
CCOc1c(Cl)cc(CNc2ccc(S(N)(=O)=O)cc2)cc1OC	15	2%	9%	16%
CN(C)CC(CCC(CN(C)C)C(=O)c1ccccc1)C(=O)c1ccccc1 (stereo unspecified)	-76*	1%	27%	-1%[15.4 µM]
COc1ccc(S(=O)(=O)Nc2cccc(-c3ccc(N4CCCCCC4)nn3)c2)cc1OC	-8	-3%	25µM*	-4%
Cc1ccc(C)c(CSc2cn(CCNC(=O)c3cccs3)c3ccccc23)c1	x	1%	x	x
CCCC(=O)NC(c1cccs1)c1cc([N+](=O)[O-])c2cccnc2c1O (stereo unspecified)	-66*	0%	-24%	21%[15.4 µM]
C/C(=N\O)[C@@H](C)NCC(C)(C)CN[C@H](C)/C(C)=N/O	36	x	x	x
O=C(c1ccc2c(c1)N(Cc1ccccc1Cl)C(=O)c1ccccc1S2)N1CCCC1	-68*	-4%	x	x
S=c1nc(-c2ccccc2)[nH]c2ccccc12	6	u	9%	16µM*
O=C(NC12CC3CC(CC(C3)C1)C2)c1ccc(Br)o1	-110*	-1%	2%	-16%
O=C(CCCn1c(=S)[nH]c2ccccc2c1=O)NC1CCCCC1	-111*	3%	8%	21%
N#C/C(=C\Nc1ccccc1O)c1nc2ccccc2o1	u	5%	50µM*	-6%
SMILES	RXFP1 antag	RXFP1 ag	gsp antag	gsp agonist
CCC(=O)N1CCN(c2ccccc2NC(=O)c2ccc(-c3cccc([N+](=O)[O-])c3)o2)CC1	-4	1%	5.6µM*	-1%[15.4 µM]
COc1ccc2c(c1)c(=O)oc1cc(O)ccc12	13	8%	2%	u
COC(=O)c1cc(Br)c(=O)n(-c2nccs2)c1	12	16µM*	12%	14µM*
Cc1nnc2c3ccccc3c(-c3ccc(O)cc3)nn12	-15	1%	7%	u
CCc1ccc(NC(=O)C2CCN(S(=O)(=O)c3c(C)noc3/C=C/N(C)C)CC2)cc1	-62*	2%	-9%	-1%
C/C(CC(=O)Nc1ccc2c(c1)OCCO2)=N\NC(=O)COc1ccc(C)cc1	-77*	1%	0%	u
O=C(CCCN1CCN(c2ccc(F)cc2)CC1)NC1c2ccccc2CSc2ccccc21 (stereo unspecified)	-27	x	x	x
CC(=O)c1c(C)[nH]c(C(=O)OCC(=O)Nc2cc(Cl)ccc2[N+](=O)[O-])c1C	-13	0%	35µM*	u
CC1(C)N=C(N)N=C(N)N1CCCCc1ccccc1	-6	x	-11%	14µM*
CCC1Oc2ccc(Cl)cc2N(CC(=O)NCCc2ccc(Cl)cc2)C1=O (stereo unspecified)	-7	1%	x	x
CN(c1ccccc1)c1nc(N)c([N+](=O)[O-])c(Nc2ccccc2)n1	-21	6%	5%	-13%
CN(CC(O)COCc1ccccc1F)C1CCCCC1 (stereo unspecified)	12	1%	-20%	-1%
O=C(CS(=O)Cc1ccco1)NC/C=C\COc1cc(CN2CCCCC2)ccn1 (stereo unspecified)	-12	x	x	x
Cc1ccc(NC(=O)Cc2c(C(=O)O)c(C)cn2C)cc1Cl	-3	-1%	x	x
CCOC(=O)c1ccc(NC(=O)c2csc3c2CCCC3)cc1	-93*	-2%	x	x
Cc1ccc(Cl)cc1N(C)C(=O)c1cnc(N2CCOCC2)c2ccccc12	-9	0%	x	x
Cc1ccc(N/C(N)=N/c2nc3c(c(=O)[nH]2)CCCC3)c(C)c1	9	1%	9%	0%
CCCCCCCCC(=O)N/N=C/c1ccccn1	-19	-1%	-1%	24%
CCOc1cccc(CC(=O)NCc2ccc3c(c2)CCN3C(=O)c2cccc(C)c2)c1OCC	x	0%	x	x
c1ccc2c(c1)[nH]c1c(N3CCSCC3)ncnc12	2	1%	14µM*	21%
Cc1cc(OCC(=O)Nc2nc3c(s2)CCCC3)cc(C)c1Cl	5	-3%	x	x
O=C(CCS(=O)(=O)c1ccccc1)Nc1cccc(-c2nc3ccccc3s2)c1	u	-5%	40µM*	-11%
COc1cccc(C(=O)c2cn(CC(=O)Nc3ccc4c(c3)OCCO4)c3nc(C)ccc3c2=O)c1	-13	-2%	x	x
CCN(CC)CC(=O)Nc1c(C)cccc1C(=O)OC	3	x	x	x
Cc1ccc(-n2c(=O)c3c4c(sc3n3c(=S)[nH]nc23)CCC4)cc1	-9	5%	-19%	-1%
CCc1ccc2n(-c3ccc(OC)cc3)c([S-])c(C(=O)Nc3cc(C)cc(C)c3)[n+]2c1	-7	5µM*	29%	10%[15.4 µM]
Cc1cc(=O)oc2c3c(ccc12)OCN(Cc1ccccc1Cl)C3	x	10%	x	x
COc1ccc(NC(=O)/C=C/c2ccc(S(=O)(=O)N3CCOCC3)cc2)cc1	-2	1%	7%	9%
Cc1ccc(-n2ncc(C(=O)NCCN3CCC(Cc4ccccc4)CC3)c2C2CCN(C(=O)OC(C)(C)C)CC2)cc1	-69*	-3%	x	x

Screens deposited in PubChem by National Center for Advancing Translational Sciences (NCATS).
